Where “and” joins values, the source holds several entries; their conditions need not be identical. Equal entries are not always repeated. About 79,000 compounds went through this panel and 15% of them were active in at least one assay; those are over-represented in the sample as a whole. Where a structure was tested more than once in an assay, its records may differ in their call. Calls of active or inactive are those of the source. No stated cut-off is given here; in the data, active means growth inhibition above about 70%; inactive means the rest.
Legend:
[1] = NCI Yeast Anticancer Drug Screen. Data for the rad52 strain (AID 147);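 further: 0% = growth of vehicle-treated control cultures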; conditions: S. cerevisiae rad52 mutant growth inhibition, stronger effect = higher value
In short: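 Here a repair-compromised yeast strain receives each compound; its growth is then quantified and normalised to vehicle-only controls.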

[2] = NCI Yeast Anticancer Drug Screen. Data for the wt1 strain (AID 149);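 further: 0% = growth of vehicle-treated wt1 cultures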; conditions: S. cerevisiae wt1 strain (SPY 50644) growth inhibition, stronger effect = higher value
In short: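 Readout: yeast growth inhibition, normalised to vehicle controls, in the wt1 strain exposed to test compounds.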

[3] = NCI Yeast Anticancer Drug Screen. Data for the rad50EPP+ strain (AID 151);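 further: 0% = growth of vehicle-treated control cultures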; conditions: S. cerevisiae rad50 mutant strain, stronger effect = higher value
In short: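 Read-out is yeast growth inhibition relative to vehicle; cells used were the rad50EPP+ strain.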

[4] = NCI Yeast Anticancer Drug Screen. Data for the mgt1 strain (AID 153); conditions: S. cerevisiae mgt1 mutant growth inhibition, stronger effect = higher value
In short: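 Measured: inhibition of mgt1 yeast growth by compound, normalized to vehicle-treated cultures.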

[5] = NCI Yeast Anticancer Drug Screen. Data for the rad50 strain (AID 155);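 further: 0% = growth of vehicle-only cultures of the same strain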; conditions: S. cerevisiae rad50 strain growth inhibition, stronger effect = higher value
In short: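 Compounds were tested on a yeast strain with an engineered DNA damage repair alteration; the reported value is growth inhibition normalised to vehicle treatment.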

[6] = NCI Yeast Anticancer Drug Screen. Data for the mec2-1 strain (AID 157); conditions: S. cerevisiae mec2-1 strain, stronger effect = higher value
In short: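 Using mec2-1 yeast: add compound, measure growth, express inhibition versus vehicle-treated cultures.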

[7] = NCI Yeast Anticancer Drug Screen. Data for the rad14 strain (AID 159);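 further: 0% = growth of vehicle-treated control cultures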; conditions: S. cerevisiae rad14 strain growth inhibition, stronger effect = higher value
In short: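 Compound-treated yeast with a defined DNA-repair lesion; growth inhibition normalised to vehicle-treated cultures.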

[8] = NCI Yeast Anticancer Drug Screen. Data for the sgs1 mgt1 strain (AID 161);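 further: 0% = growth of cultures given vehicle only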; conditions: S. cerevisiae sgs1 mgt1 strain, stronger effect = higher value
In short: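 This yeast growth screen uses a strain with defined DNA-repair lesions; compound-treated growth is compared with vehicle-treated growth.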

[9] = NCI Yeast Anticancer Drug Screen. Data for the cln2 rad14 strain (AID 165);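 further: 0% = growth equal to vehicle treated cultures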; conditions: S. cerevisiae cln2 rad14 strain, stronger effect = higher value
In short: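 Yeast strain cln2 rad14, bearing defects in cell cycle control and DNA repair, serves as the test system; values reflect growth inhibition compared with vehicle.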

[10] = NCI Yeast Anticancer Drug Screen. Data for the bub3 strain (AID 167); conditions: S. cerevisiae bub3 mutant strain, stronger effect = higher value
In short: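 Growth of a checkpoint-deficient yeast mutant is measured after compound exposure. Values represent inhibition relative to vehicle.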

[11] = NCI Yeast Anticancer Drug Screen. Data for the wt2 strain (AID 169);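 further: 0% = growth of vehicle-treated yeast cultures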; conditions: S. cerevisiae wt2 strain growth inhibition, stronger effect = higher value
In short: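 Treated yeast vs. vehicle-treated yeast: growth inhibition determined.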

[12] = NCI Yeast Anticancer Drug Screen. Data for the mlh1 strain (AID 171);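 further: 0% = growth of vehicle-treated control cultures of the same strain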; conditions: S. cerevisiae mlh1 strain growth inhibition, stronger effect = higher value
In short: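 A yeast strain with a defined genetic lesion serves as the test organism. Cultures receive compound or vehicle, and growth is measured.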

[13] = NCI Yeast Anticancer Drug Screen. Data for the sgs1 strain (AID 173);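 further: 0% = growth of vehicle-only control cultures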; conditions: S. cerevisiae sgs1 mutant, stronger effect = higher value
In short: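 A genetically defined yeast mutant is incubated with the test compound, and its growth is compared to that of the same strain given vehicle.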

[14] = NCI Yeast Anticancer Drug Screen. Data for the mlh1 rad18 strain (AID 175); conditions: S. cerevisiae mlh1 rad18 strain growth inhibition, stronger effect = higher value
In short: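 Steps: expose repair-defective yeast to compound; measure growth; express inhibition against vehicle-treated controls.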

[15] = NCI Yeast Anticancer Drug Screen. Data for the rad18 strain (AID 177); conditions: S. cerevisiae rad18 mutant growth inhibition, stronger effect = higher value
In short: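 Measured value is growth inhibition of a yeast strain bearing a DNA repair alteration, referenced to vehicle-treated cells.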

[16] = NCI Yeast Anticancer Drug Screen. Data for the CLN2oe strain (AID 163);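 further: 0% = growth of vehicle-only control cultures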; conditions: S. cerevisiae CLN2oe strain, stronger effect = higher value
In short: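 Whole-cell yeast growth assay. A strain engineered for altered cell-cycle control received compound, and inhibition relative to vehicle-treated cultures was recorded.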

[17] = at 5.0 µM (retest, dose inferred, filed as 0.5)
[18] = at 50.0 µM (retest, dose inferred, filed as 5.0)

Measured: growth inhibition

COc1cc([C@@H]2c3cc4c(cc3[C@@H](Nc3ccc(NC(=O)c5cc([N+](=O)[O-])cn5C)cc3)[C@H]3COC(=O)[C@H]23)OCO4)cc(OC)c1O
50% (inactive) and 84% (active): [9]; [18]
inactive: [1]; at 1.2 µM 25% | [2]; at 1.2 µM 9% | [2]; at 3.7 µM 20% | [2]; at 11.0 µM 26% | [2]; at 33.0 µM 32% | [2]; at 100.0 µM 36% | [3]; at 1.2 µM 4% | [3]; at 3.7 µM 10% | [3]; at 11.0 µM 27% | [3]; at 33.0 µM 14% | [3]; at 100.0 µM 22% | [4]; at 1.2 µM -3% | [4]; at 3.7 µM 5% | [4]; at 11.0 µM 14% | [4]; at 33.0 µM 35% | [4]; at 100.0 µM 41% | [5]; at 1.2 µM 11% | [6]; at 1.2 µM -16% | [6]; at 3.7 µM 6% | [6]; [17] 38% and 52% | [6]; at 11.0 µM 42% | [6]; at 33.0 µM 66% | [7]; at 1.2 µM 4% | [7]; at 3.7 µM 16% | [7]; at 11.0 µM 18% | [7]; at 33.0 µM 50% | [7]; at 100.0 µM 59% | [8]; [17] 16% and 54% | [8]; at 50.0 µM 47.5% and 67% | [9]; [17] 16% and 22% | [9]; at 50.0 µM 47% and 49.9% | [10]; at 1.2 µM -10% | [10]; at 3.7 µM 0% | [10]; [17] 19% and 42% | [10]; at 11.0 µM 14% | [10]; at 33.0 µM 36% | [10]; at 50.0 µM 26.8% and 51.2% | [10]; at 100.0 µM 43% | [11]; at 1.2 µM -28% | [11]; at 3.7 µM -12% | [11]; at 11.0 µM -8% | [11]; at 33.0 µM 6% | [11]; at 100.0 µM 17% | [12]; at 1.2 µM -15% | [12]; at 3.7 µM 5% | [12]; at 11.0 µM 22% | [12]; at 33.0 µM 39% | [12]; at 100.0 µM 53% | [13]; at 1.2 µM -6% | [13]; at 3.7 µM 6% | [13]; at 11.0 µM 30% | [13]; at 33.0 µM 44% | [13]; at 100.0 µM 49% | [15]; at 1.2 µM -9% | [15]; at 3.7 µM 3% | [15]; at 11.0 µM 27% | [15]; at 33.0 µM 43% | [15]; at 100.0 µM 53%
20.1% (inactive) and 74.3% (active): [14]; at 50.0 µM
62% (inactive) and 95% (active): [14]; [18]
67.5% (inactive) and 74.8% (active): [6]; at 50.0 µM
active: [1]; at 3.7 µM 84% | [1]; at 11.0 µM 92% | [1]; at 33.0 µM 91% | [1]; at 100.0 µM 93% | [5]; at 3.7 µM 74% | [5]; [17] 92% and 96% | [5]; at 11.0 µM 88% | [5]; at 33.0 µM 92% | [5]; [18] 95% and 97% | [5]; at 100.0 µM 92% | [6]; [18] 79% and 96% | [6]; at 100.0 µM 74%
37% (inactive) and 80% (active): [14]; [17]
53% (inactive) and 93% (active): [8]; [18]
67.5% (inactive) and 75.9% (active): [5]; at 50.0 µM
46% (inactive) and 90% (active): [10]; [18]

COc1ccc(NC(=O)CC2SC(=Nc3ccccc3C)NC2=O)c([N+](=O)[O-])c1 (stereo unspecified)
active: [1]; at 100.0 µM 75% | [3]; at 100.0 µM 80% | [4]; at 100.0 µM 99% | [5]; at 100.0 µM 98% | [6]; at 50.0 µM 72.2% | [6]; at 100.0 µM 97% | [8]; [18] 74% | [8]; at 50.0 µM 72.9% | [10]; [18] 71% | [10]; at 100.0 µM 97% | [11]; at 100.0 µM 92% | [12]; at 100.0 µM 99% | [13]; at 100.0 µM 99% | [14]; at 50.0 µM 74% | [15]; at 100.0 µM 98%
inactive: [1]; at 1.2 µM 0% | [1]; at 3.7 µM -2% | [1]; at 11.0 µM 2% | [1]; at 33.0 µM 13% | [2]; at 1.2 µM -1% | [2]; at 3.7 µM -1% | [2]; at 11.0 µM 1% | [2]; at 33.0 µM 10% | [2]; at 100.0 µM 36% | [3]; at 1.2 µM -2% | [3]; at 3.7 µM -2% | [3]; at 11.0 µM 1% | [3]; at 33.0 µM 28% | [4]; at 1.2 µM -2% | [4]; at 3.7 µM 1% | [4]; at 11.0 µM 1% | [4]; at 33.0 µM 12% | [5]; at 1.2 µM 1% | [5]; at 3.7 µM -44% | [5]; [17] 0% | [5]; at 11.0 µM 26% | [5]; at 33.0 µM 18% | [5]; [18] 69% | [5]; at 50.0 µM 56.7% | [6]; at 1.2 µM 1% | [6]; at 3.7 µM 1% | [6]; [17] -17% | [6]; at 11.0 µM 4% | [6]; at 33.0 µM 15% | [6]; [18] 66% | [8]; [17] 2% | [16]; at 1.2 µM 0% | [16]; at 3.7 µM -4% | [16]; at 11.0 µM 0% | [16]; at 33.0 µM -6% | [16]; at 100.0 µM 16% | [9]; [17] -2% | [9]; [18] 22% | [9]; at 50.0 µM 32.2% | [10]; at 1.2 µM 2% | [10]; at 3.7 µM -1% | [10]; [17] -8% | [10]; at 11.0 µM -5% | [10]; at 33.0 µM 6% | [10]; at 50.0 µM 34.7% | [11]; at 1.2 µM -1% | [11]; at 3.7 µM 7% | [11]; at 11.0 µM 1% | [11]; at 33.0 µM 11% | [12]; at 1.2 µM 0% | [12]; at 3.7 µM -1% | [12]; at 11.0 µM 0% | [12]; at 33.0 µM 11% | [13]; at 1.2 µM -2% | [13]; at 3.7 µM 1% | [13]; at 11.0 µM 9% | [13]; at 33.0 µM 37% | [14]; [17] -1% | [14]; [18] 53% | [15]; at 1.2 µM -1% | [15]; at 3.7 µM 4% | [15]; at 11.0 µM 6% | [15]; at 33.0 µM 41%
